The source made the active and inactive calls. A call without a number means that no potency is given here. Calls come from the whole dose curve; as a rule, active = well fitted activation curve with a large enough effect; inconclusive = small, poorly fitted or top-dose-only effect; inactive = flat fitted curve, though single readings scatter.

This test is described as follows: Cellular Toxicity (caspase-3) SK-N-SH (AID 661). The note with it: SK-N-SH caspase-3 activation, qHTS; series mostly up to 91.7 µM. The source says:
NIH Chemical Genomics Center [NCGC]
NIH Molecular Libraries Screening Centers Network [MLSCN]
National Institutes of Environmental Health Sciences [NIEHS]
National Toxicology Program [NTP]
We have developed a 1536-well cell-based assay for quantitative high throughput screening (qHTS) against a number of cell lines to determine in vitro caspase 3/7 activity of small molecules. This particular assay uses the SK-N-SH cell line which is derived from human neuroblastoma.
NCGC Assay Protocol Summary:
The Caspase-Glo 3/7 assay (Promega) is a homogeneous method to measure caspase-3 and caspase-7 activities in cultured cells. The quantitation of caspase 3/7 activity is based on the cleavage of a peptide-aminoluciferin substrate. After caspase cleaves the substrate the free aminoluciferin is liberated and serves as the substrate of luciferase, which generates the light. The luminescent signal is proportional to amount of caspase 3/7 activity present.
Using the Caspase-Glo 3/7 assay, the amount of caspase 3/7 activity was measured in the SK-N-SH cell line with complete culture medium following compound treatment for 16 hours. The assay was performed in opaque white 1536-well plates. In the screen, tamoxifen and staurosporine were used as positive controls. Library compounds were measured for their ability to cause the activation of caspase 3/7 in the cell line, as reflected by an increase in luminescence signal, in a concentration-dependent manner. Data were normalized to the controls for basal activity (DMSO only) and 100% stimulation (10 uM staurosporine). AC50 values were determined from concentration-response data modeled with the standard Hill equation.
qHTS protocol for caspase 3/7 assay in SK-N-SH cells
[Step] [Parameter] [Value] [Description]
1. Reagent; 5 uL; 1500 SK-N-SH cells/well
2. Time; 5 hr; 37 °C incubation
4. Controls; 23 nL; Tamoxifen 0.23 uM to 100 uM & staurosporine 1.4 pM to 100 uM
5. Time; 16 hr; 37 °C incubation
6. Reagent; 5 uL; Caspase-Glo 3/7 reagent
7. Time; 1 hr; Room Temperature
8. Detection; Luminescence; Viewlux plate reader
Keywords: caspase 3/7, apoptosis, SK-N-SH cell line, luminescence, NTPHTS, NTPHTS_NCGC, NIEHS, EPA, DSSTox, MLSMR, MLSCN, NIH Roadmap, qHTS, NCGC
(Quantitative high-throughput screening tests each substance at several concentrations.)
Regarding `CCCCOCC1CO1` (stereo not given), the Potency entry was “inactive”. The value for `CCOP(=S)(OCC)Oc1nc(Cl)c(Cl)cc1Cl` was “inactive”; that for `O=Cc1ccc2c(c1)OCO2` was “inactive”; that for `Oc1cccc(Cl)c1Cl` was “inactive”.

Take `ClC(Cl)C(Cl)Cl`: the Potency result is “inactive”. In the case of `Nc1ccc(Cl)c(Cl)c1`, the Potency entry was “inactive”. On to `CC(=O)NNc1ccccc1`, for which the Potency result was “inactive”. With `Clc1ccc(Cl)c(Cl)c1`, the Potency entry is “inactive”. With `CCCCC(=O)Cl`, the Potency result is “inactive”. On to `O=C(O)c1cc(Cl)ccc1Cl`, for which the Potency result is “inactive”.

With `Clc1cccc(Cl)c1Cl`, the Potency result was “inactive”. The value for `C=CCc1cc(OC)c2c(c1)OCO2` was “inactive”. With `CN(C)c1ccc(N=Nc2ccccc2)cc1`, the Potency entry is “inactive”.

As to `CCCCCCCCCCCCCl`, the Potency entry was “inactive”. On to `CCCCCc1cc(O)cc(O)c1`, for which the Potency result was “inactive”. For the compound `CCNCC`, the Potency result is “inactive”. With `CC(C)(OOC(C)(C)c1ccccc1)c1ccccc1`, the Potency result is “inactive”. Take `Cc1ccc(N)cc1Cl`: the Potency result is “inactive”. Turning to `O=[N+]([O-])c1ccc(Cl)cc1`, the Potency result is “inactive”. As for `c1ccc(OCC2CO2)cc1` (stereo not given), the Potency entry was “inactive”.

As for `O=[N+]([O-])c1ccccc1-c1ccccc1`, the Potency result was “inactive”. As for `C=CCBr`, the Potency entry is “inactive”. As to `CCOP(=S)(OCC)SCCSCC`, the Potency entry is “inactive”.

In the case of `O=[N+]([O-])c1cc(Cl)c(Cl)cc1Cl`, the Potency entry is “inactive”. On to `CC(C)[N+](=O)[O-]`, for which the Potency result is “inactive”. Consider `[O-][Cl+2]([O-])O`, for which the Potency result was “inactive”. As for `O=Cc1ccc(Cl)cc1Cl`, the Potency entry was “inactive”. As to `Cc1coc2c1CCC(C)C2` (stereo not given), the Potency entry was “inactive”. For `CSSC`, the Potency entry is “inactive”. As for `Brc1ccc(Oc2ccc(Br)cc2Br)c(Br)c1`, the Potency entry was “inactive”. For the compound `ClCc1ccccc1`, the Potency entry is “inactive”. For `C1CC2OC2CC1C1CO1` (stereo not given), the Potency result is “inactive”.

Turning to `Cc1cccc(N)c1C`, the Potency result was “inactive”. On to `Cl/C=C/Cl`, for which the Potency entry was “inactive”.

`Nc1cc(Cl)ccc1O`: the Potency entry is “inactive”.

With `CCCCNC(=O)n1c(NC(=O)OC)nc2ccccc21`, the Potency entry is “inactive”. On to `C=CCO`, for which the Potency result was “inactive”. The result for `OCC(Cl)CCl` (stereo not given) reads “inactive”; that for `Nc1ccc2ccccc2c1`, “inactive”. Turning to `C=CCCl`, the Potency entry was “inactive”.

Source of the values: PubChem BioAssay (NCATS).
